In the library only some 3.5% were active in any assay of this set; here they are far more common.
GPR151 ag: activators of human GPR151 | activation, % at 11.2 µM | PathHunter beta-arrestin GPR151 cells, luminescence | hit rate 1% among 650,000 | Q8TDV0 | AID 1508602; in the data active = activation above about 4.9%
TEAD-YAP inh: TEAD-YAP interaction inhibition. AID 1259422. inhibition, % at 9.12 µM. hit rate 1.4% among 640,000. HEK-TIYL cells, TEAD-Gal4/YAP UAS-luciferase luminescence; in the data active = inhibition above about 32%
MITF primary: blocks human microphthalmia-associated transcription factor; inhibition, % at 2.6 µM; O75030; hit rate 0.91% among 650,000; AlphaScreen MITF homodimerization, bead proximity signal; in the data active = inhibition above about 50%
Target sequence (O75030 whole entry, looked up): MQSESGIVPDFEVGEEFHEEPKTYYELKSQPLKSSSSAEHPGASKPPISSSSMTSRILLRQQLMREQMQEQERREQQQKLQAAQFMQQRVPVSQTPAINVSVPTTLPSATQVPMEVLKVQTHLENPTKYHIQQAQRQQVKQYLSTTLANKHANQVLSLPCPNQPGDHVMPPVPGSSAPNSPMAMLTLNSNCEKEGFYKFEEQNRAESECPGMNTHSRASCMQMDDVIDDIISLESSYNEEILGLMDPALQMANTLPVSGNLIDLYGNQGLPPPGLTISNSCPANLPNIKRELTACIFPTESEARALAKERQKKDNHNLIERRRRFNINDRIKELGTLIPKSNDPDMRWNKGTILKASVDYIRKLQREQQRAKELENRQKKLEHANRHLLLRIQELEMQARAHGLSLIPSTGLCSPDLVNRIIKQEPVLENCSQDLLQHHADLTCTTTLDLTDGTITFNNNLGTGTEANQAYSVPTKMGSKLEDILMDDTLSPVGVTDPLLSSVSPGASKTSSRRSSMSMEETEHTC
FBW7 activator: activators of human E3 ligase FBW7; Q969H0; AlphaScreen FBW7–phospho-cyclin E peptide binding, activator screen; normalized activity (activation), % at 26.1 µM; hit rate 0.13% among 650,000; in the data active = normalized activity above about 1.9%;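 note: purified mutant Fbw7 with reduced substrate affinity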
GPR151 confirm: human GPR151 activation, confirmation screen; shares compounds with GPR151 ag; GPR151 PathHunter beta-arrestin cells, luminescence, 90 min; % of EA-reagent control over plate median; AID 1508609; activation, % at 11.2 µM; 6,700 tested, under 10 active;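 active = mean percent activation across replicates above the confirmation screen cutoff of 4.91%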
GPR119 counter: GPR119 activation, counter-screen for GPR151 activators; GPR119 PathHunter beta-arrestin cells, luminescence, 90 min; 0 = compound-well median, 100 = enzyme-acceptor control; AID 1508611; activation, % at 11.2 µM; shares compounds with GPR151 ag; hit rate 0.3% among 6,700;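 active = mean percent activation in the counterscreen above 29.09%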;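 note: counterscreen on off-target GPR119 to flag nonselective hits from the GPR151 activator screen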
Hits are given with their value; - = inactive; . = not tested or not shown.

SMILES | GPR151 ag | TEAD-YAP inh | MITF primary | FBW7 activator | GPR151 confirm | GPR119 counter
CCOC(=O)C1CCN(C(=O)/C=C/c2ccccc2)CC1 | - | - | - | - | . | .
O=C(CO)N/N=C/c1c(O)ccc2ccccc12 | - | - | - | - | . | .
Cc1cc(C)c(-n2c(O)c(/C=C3\C=CC=N3)c(=O)[nH]c2=O)c(C)c1 | 7.3 | 46.4 | - | - | - | -
Cc1cc(C)cc(C(=O)OCC(=O)N2CCCC2)c1 | - | - | - | - | . | .
CCOC(=O)c1cccc(NC(=O)n2ncc3cc(Cl)ccc32)c1 | 5.6 | 84.6 | - | - | - | -
COc1ccc(/C=N/N=c2\sc3ccccc3n2C)c(OC)c1 | 9.2 | - | - | - | - | -
CCC(=O)Nc1nnc(SCC(=O)Nc2ccc(Cl)c(Cl)c2)s1 | 8.9 | - | - | - | - | -
COc1cc(C2C(C(=O)OC3CCCCC3)=C(C)NC3=C2C(=O)CC(C)(C)C3)cc(OC)c1OC (configuration not stated) | 12 | - | - | - | - | -
CCN1CCN(C2CCN(c3nc4nonc4nc3NCc3ccccc3)CC2)CC1 | - | - | - | - | . | .
COc1ccc(C(=O)Nc2ccc3c(c2)C(=O)N(C2CCCCC2)C3=O)cc1 | 5.5 | - | - | - | - | -
COc1cc(OC)c(OC)cc1/C=C1\N=C(c2cccc(C)c2)OC1=O | - | - | - | - | . | .
Cc1ccc(NC(=O)/C(=C/c2cccc([N+](=O)[O-])c2)NC(=O)c2cccs2)c(Br)c1 | 6.9 | - | - | - | 5.5 | -
Cc1cccc(NC(=O)c2ccccc2NC(=O)c2ccccc2)c1 | - | - | - | - | . | .
CNc1c(N)c(=O)oc2ccccc12 | - | - | - | - | . | .
CCN1/C(=C\C=C(/C)C=O)Sc2ccccc21 | - | - | - | - | . | .
O=C(O)C1CCC(N2C(=O)c3cccc([N+](=O)[O-])c3C2=O)CC1 (configuration not stated) | 5.2 | - | - | - | - | -
CCN(CC)C(=O)c1sc(NC(=O)c2ccco2)c(C(=O)OC(C)C)c1C | - | - | - | - | . | .
O=C(NCc1ccc(N2CCCC2=O)cc1)c1cn(Cc2ccccc2)nn1 | 7.4 | - | - | - | - | -
COc1ccc(CC(=O)NNC(=O)c2ccc(Cl)cc2)cc1OC | 5.3 | - | - | - | - | -
O=S(=O)(c1ccc(Cl)cc1)N1CCN(C2CCN(Cc3ccccc3)CC2)CC1 | - | - | - | - | . | .
O=c1oc2cc(O)ccc2cc1-c1nc(-c2ccccc2)cs1 | - | - | - | - | . | .
OC1CCC(Nc2nccn3c(-c4ccc(OC(F)(F)F)cc4)cnc23)CC1 (configuration not stated) | - | - | - | - | . | .
CCCNc1nc(-c2c(C)noc2C)nc2c1ncn2C1CCCCC1 | 5.5 | - | - | - | - | -
CCN1c2ncccc2C(=O)NC12CCN(C(=O)c1cnn3cccnc13)CC2 | - | - | - | - | . | .
Cc1ccc(NC(=O)NC23CC4CC(CC(C4)C2)C3)cc1NC(=O)NC12CC3CC(CC(C3)C1)C2 | - | - | - | - | . | .
SMILES | GPR151 ag | TEAD-YAP inh | MITF primary | FBW7 activator | GPR151 confirm | GPR119 counter
Cc1ccc(C(=O)NC(=S)NNc2nc3ccccc3[nH]2)cc1 | 5.3 | - | - | - | - | -
O=C(CNC(=S)N(Cc1ccccc1)Cc1cccs1)NC1CC1 | - | - | - | - | . | .
CC(C)n1cnc2c(Nc3ccccc3)nc(Nc3ccc(C(F)(F)F)cc3)nc21 | - | - | - | - | . | .
CC(=O)Nc1ccc(-c2cnc3cccc(-c4cccnc4)c3c2)cc1 | - | - | - | - | . | .
O=C(C[n+]1cccc(Br)c1)c1cccs1 | 7.8 | - | - | - | - | -
CCn1c(SCc2nc(-c3cccs3)no2)nnc1-c1ccco1 | 6.9 | - | - | - | - | -
COc1ccc2c(c1)CCc1c(C(=O)Nc3ccc4c(c3)OCO4)noc1-2 | - | - | - | - | . | .
CCOc1ccc(/C=C(/C#N)c2ccc3c(c2)OCO3)cc1 | - | - | - | - | . | .
CCCNC(=O)c1cncc(-c2ccc(C(=O)NC3CC3)cc2)c1 | 5.7 | - | - | - | - | -
COC(=O)c1ccc(N2C(=O)c3ccc(NC(C)=O)cc3C2=O)cc1 | 11 | - | - | - | - | -
COC(=O)c1cc2c(cc1NC(=O)NCc1noc3ccccc13)OCO2 | 9.2 | - | - | - | - | -
Cc1nn(C)c(C)c1-c1cncc(C(=O)NC2CCN(Cc3ccccc3)CC2)c1 | 5.5 | - | - | - | - | -
NS(=O)(=O)c1ccc(CCNC(=O)CN2C(=O)C3C4C=CC(C4)C3C2=O)cc1 (configuration not stated) | 8.1 | - | - | - | - | -
O=C(CN1C(=O)C2(SCC(=O)N2c2ccc(F)c(F)c2)c2ccccc21)NCCc1ccccc1 (configuration not stated) | 5.4 | - | - | - | - | -
COC(=O)c1ccccc1NC(=O)CSc1nc2ccccc2c(=O)[nH]1 | - | - | - | - | . | .
COc1ccc(CCNc2nc(Nc3ccccc3)nc3nc[nH]c23)cc1 | - | - | - | - | . | .
CC(=O)Nc1ccc(NC(=O)C(C)Sc2ccccc2)cc1 (configuration not stated) | 11 | - | - | - | - | -
O=C(CN1C(=O)[C@H]2CCCN2C(=O)c2ccccc21)Nc1cccc2ccccc12 | 6.8 | - | - | - | - | -
C=CCn1c(SCC(=O)Nc2cccc(SC)c2)nnc1-c1ccccc1O | 5.7 | - | - | - | - | -
CC(C(=O)O)N(c1ccc(Oc2ccccc2)cc1)S(C)(=O)=O (configuration not stated) | - | - | - | - | . | .
c1cc2c(cc1OCCNC1CCCC1)CCC2 | 6.5 | - | - | - | - | -
CC(C)NC(=O)CSc1nnc2n(CC(=O)NC3CCCCC3)c3ccccc3n12 | - | - | - | - | . | .
Cc1cccc(NS(=O)(=O)c2cc(C(=O)O)c(Cl)cc2Cl)c1 | - | - | - | - | . | .
CCCC(Nc1ncnc2sccc12)c1ccccc1 (configuration not stated) | - | - | - | - | . | .
COc1cc([N+](=O)[O-])c2nccnc2c1 | - | - | - | - | . | .
O=c1c(Nc2ccc(Cl)cc2)c(-c2ccccc2)c1=O | - | - | - | - | . | .
Cc1nc(N)n(N)c(=O)c1Cc1ccccc1 | 6.4 | - | - | - | - | -
Cc1ccc(S(=O)(=O)N2CCCC(N3CCOCC3)C2)s1 (configuration not stated) | 6.3 | - | - | - | - | -

Screens (PubChem)
